GRK2 aptamer HTS: inhibitors of human GRK2 displacing RNA aptamer; inhibition of aptamer binding, % at 10 µM; actives 0.59% (n = 330,000); AID 488847; P25098; bead flow cytometry, FAM-aptamer displacement from GRK2;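 active = inhibition of aptamer binding above 40%, roughly 3 SD of noise, on plates passing a quality check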;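 also: median bead fluorescence of bound FAM aptamer so fluorescent compounds give negative values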
PKD1 inh: PKD1 (human) kinase inhibition. PKD1 kinase fluorescence polarization assay. Q15139. AID 797. inhibition, % (concentration not given with the values). actives 0.056% (n = 200,000)
VLA-4 inh: inhibition in a human VLA-4 binding assay | P13612 | VLA-4 expressing cells, ligand binding flow cytometry | inhibition, % (about 7 µM as worked out from the volumes in the protocol) | actives 0.2% (n = 330,000) | AID 2557
HDAC3 inh: blocks human histone deacetylase 3; O15379; actives 0.15% (n = 320,000); inhibition, % at 8.3 µM; recombinant HDAC3, fluorogenic peptide/trypsin coupled, fluorescence; AID 2718; in the data active = inhibition above about 26%, passing the limit was not always enough; inconclusive = no clear call, values can overlap the other calls
Target sequence (O15379 whole entry, looked up): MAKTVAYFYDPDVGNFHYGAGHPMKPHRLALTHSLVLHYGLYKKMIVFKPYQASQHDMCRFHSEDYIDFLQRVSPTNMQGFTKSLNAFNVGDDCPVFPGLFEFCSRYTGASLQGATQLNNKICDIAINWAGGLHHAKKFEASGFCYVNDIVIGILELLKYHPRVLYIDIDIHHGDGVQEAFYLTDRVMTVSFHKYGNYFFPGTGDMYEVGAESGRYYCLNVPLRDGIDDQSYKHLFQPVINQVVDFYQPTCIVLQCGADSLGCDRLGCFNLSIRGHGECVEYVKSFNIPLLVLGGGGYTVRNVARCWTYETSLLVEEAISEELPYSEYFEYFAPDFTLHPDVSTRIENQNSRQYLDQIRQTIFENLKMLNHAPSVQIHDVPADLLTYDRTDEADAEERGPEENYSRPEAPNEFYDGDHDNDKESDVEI
LANA-H2B inh: blocks KSHV LANA binding to histone H2A/H2B | Q9QR71 | cell-free LANA-H2A/H2B peptide, fluorescence polarization | inhibition, % (test concentration not listed) | actives 0.6% (n = 320,000); in the data active = inhibition mostly above about 10%, no sharp cut-off; inactive = mostly below about 6.7%
Pemphigus Ab inh: blocks pemphigus antibody binding to human desmoglein-3; binding (percent of control), % at 10 µM; AID 588358; DSG3-coupled beads, scFv-anti-DSG3-GFP binding, flow cytometry; active compounds read low; P32926; actives 0.48% (n = 310,000);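 active = binding more than 3 SD below its plate's average and above zero; inconclusive = below that plate limit but binding exactly zero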;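 also: hits lower antibody fragment binding to DSG3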
GRK2 CP1: human GRK2 inhibition confirmation, cherry pick 1. shares compounds with GRK2 aptamer HTS. bead-bound GRK2, FAM-aptamer displacement, flow cytometry. aptamer displacement, % at 10 µM. actives 4% (n = 2,000). AID 504451;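 active = aptamer displacement above 40%, near three times the noise of non-fluorescent compounds, on plates passing quality checks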;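 also: negative values mostly reflect intrinsic compound fluorescence rather than true enhancement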
Aptamer quench 1: fluorescent aptamer quenching in GRK2 counter-screen dose response. shares compounds with GRK2 aptamer HTS. Fluorescent RNA aptamer beads, flow cytometry; active compounds read high. fluorescence change (kMESF span), kMESF (no concentration beside the values). 110 tested, under 10 active. AID 504521;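 active = compounds whose bead fluorescence drops by more than 37 kMESF across the dose range, marking them as dye quenchers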
FAM quench CP1: aptamer fluorescence quenching in GRK2 counter-screen. shares compounds with GRK2 aptamer HTS. Carboxyfluorescein RNA aptamer on beads, flow cytometry quenching; active compounds read low. fluorescence response (% of DMSO), % at 10 µM. 2,000 tested, under 10 active. AID 504580;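 active = compounds that quench the bead-bound fluorescent RNA probe, cutting fluorescence to under half of the solvent control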;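 also: counterscreen run without GRK2 so only probe quenching by compound is measured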
GRK2 CP2: confirmation of human GRK2 inhibitors binding RNA aptamer site | shares compounds with GRK2 aptamer HTS | bead-bound GRK2, FAM-aptamer displacement, flow cytometry | inhibition of aptamer binding, % at 10 µM | 360 tested, under 10 active;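 active = inhibition of aptamer binding above 40%, about triple the noise seen with nonglowing compounds, on plates passing quality control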;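 also: negative values mostly come from compounds that fluoresce themselves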
FAM quench SP: counter-screen for GRK2 binding hits: quenchers of fluorescent RNA aptamer; 360 tested, under 10 active; shares compounds with GRK2 aptamer HTS; carboxyfluorescein RNA aptamer beads, flow cytometry quenching; active compounds read low; fluorescence response vs DMSO, % at 10 µM; AID 588494;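 active = response vs DMSO under 50%, meaning signal dropped by over half, treated as fluorescence quencher; inconclusive = no clear call, values can overlap the other calls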;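 also: labelled aptamer on streptavidin beads without GRK2 as a quench counter-screen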
Large screens that a line does not name were inactive (follow-up assays come after a bar, where shown). Hits are enriched below; roughly 1.8% of the tested compounds scored in any of these assays. Rule as the data show it, unless noted: active = inhibition above about 50%; inactive = the rest.

Cc1cccc(NC(=O)CSc2nnc(-c3ccncc3)n2CC2CCCO2)c1 (stereo unspecified)	none (no result: PKD1 inh)
COc1ccc(NC(=O)N(C)C[C@H]2Oc3ccc(NS(=O)(=O)c4ccccc4)cc3C(=O)N([C@H](C)CO)C[C@@H]2C)cc1	none (no result: GRK2 aptamer HTS, PKD1 inh, VLA-4 inh, HDAC3 inh, LANA-H2B inh)
Nc1c(C(=O)NCCc2ccccc2)nnn1Cc1ccc(Br)cc1F	GRK2 aptamer HTS 50 (no result: HDAC3 inh) | GRK2 CP1 inactive | FAM quench CP1 inactive
O=C(CCc1nc2ccccc2c(=O)[nH]1)Nc1ccc(F)c([N+](=O)[O-])c1	GRK2 aptamer HTS 46 | GRK2 CP1 inactive | FAM quench CP1 inactive
CCN(CC)C(=O)Cn1cc(S(=O)(=O)CC(=O)Nc2cc(OC)ccc2OC)c2ccccc21	GRK2 aptamer HTS 71.0 (no result: PKD1 inh) | GRK2 CP2 inactive | FAM quench SP inactive
O=C(O)CC/C(=N/NC(=O)CNC(=O)C(c1ccccc1)c1ccccc1)c1ccccc1	GRK2 aptamer HTS 90 (no result: PKD1 inh, HDAC3 inh) | GRK2 CP1 inactive | FAM quench CP1 inactive
O=C(Nc1ccc(S(=O)(=O)N2CCCCC2)cc1)C1CCCO1 (stereo unspecified)	none (no result: PKD1 inh, Pemphigus Ab inh)
COC(=O)c1ccc(Oc2ccc3nncn3n2)cc1	GRK2 aptamer HTS 49 (no result: Pemphigus Ab inh) | GRK2 CP1 inactive | FAM quench CP1 inactive
COC(=O)[C@H](Cc1ccc(O)cc1)NC(=O)Cn1cnc2c(OCc3ccccc3)ncnc21	none (no result: PKD1 inh, HDAC3 inh, LANA-H2B inh)
Cc1cccc(C(=O)N2CCN(c3ccc(C(F)(F)F)cn3)CC2)c1C	none | GRK2 CP1 inactive | FAM quench CP1 inactive
CCCCCC(=O)Nc1cccc(C2=NOC3(C2)C[C@@H](C(N)=O)N(C(=O)c2ccc(OC)cc2)C3)c1 (stereo partly specified)	GRK2 aptamer HTS 65 (no result: PKD1 inh) | GRK2 CP1 inactive | Aptamer quench 1 inactive | FAM quench CP1 inactive
O=C(COc1ccc(/C=N/NC(=O)c2ccncc2)cc1)Nc1ccccc1	GRK2 aptamer HTS 95 (no result: PKD1 inh, Pemphigus Ab inh) | GRK2 CP1 inactive | FAM quench CP1 inactive
CC(=O)Nc1ccc(S(=O)(=O)N2CCN(S(=O)(=O)c3ccc(F)c(F)c3F)CC2)cc1	none (no result: PKD1 inh)
C=CCNc1cc(N2CCCC2)ccc1[N+](=O)[O-]	none
Cc1ccc(C(=O)Nc2ccc(N3CCN(C)CC3)cc2)c(Cl)c1	GRK2 aptamer HTS 49.0 (no result: PKD1 inh) | GRK2 CP1 inactive | FAM quench CP1 inactive
COc1ccccc1NC(=O)CC1CCCC1	GRK2 aptamer HTS 61 (no result: PKD1 inh) | GRK2 CP1 inactive | FAM quench CP1 inactive
COc1cc(CN2CCCC(CO)(Cc3cccc(Cl)c3)C2)cc2c1OCO2 (stereo unspecified)	none (no result: HDAC3 inh)
CC(C(=O)OCc1nnc(-c2ccccc2)o1)N1C(=O)C2CCCCC2C1=O (stereo unspecified)	none
Cc1cnc(C(=O)OCC(=O)N(Cc2ccccc2)C(C)C)cn1	GRK2 aptamer HTS 42 | GRK2 CP1 inactive | FAM quench CP1 inactive
CC1CN(C(=O)c2cccc(S(=O)(=O)N3CCOCC3)c2)CC(C)O1 (stereo unspecified)	none | GRK2 CP1 inactive | FAM quench CP1 inactive
COc1ccc2c(=O)c(-c3ccc(C)cc3)c(-c3ccccc3)oc2c1	none (no result: PKD1 inh, VLA-4 inh, HDAC3 inh, LANA-H2B inh)
Cn1c(=O)n(CC(N)=O)c2ccccc21	none
CCCCCC(=O)Nc1cccc(C2=NOC3(C2)C[C@H](C(N)=O)N(C(=O)COc2ccc(Cl)cc2)C3)c1 (stereo partly specified)	none (no result: PKD1 inh) | GRK2 CP2 inactive | FAM quench SP inactive
CCOC(=O)c1sc2nc3c(SCC(=O)O)cc(C(=O)c4ccccc4O)cn3c(=O)c2c1C	GRK2 aptamer HTS 63 | GRK2 CP1 inactive | FAM quench CP1 inactive
Cc1ccc(SCC(=O)NCCC2=CCCCC2)cc1	GRK2 aptamer HTS 45 | GRK2 CP1 inactive | FAM quench CP1 inactive
O=C1c2ccccc2C(=O)N1CCCOCc1c[nH]c(=O)[nH]c1=O	none
CN(C)CCCNC(=S)NCCNc1nc2cc3c(cc2cc1C#N)OCO3	none
Cc1cc([N+](=O)[O-])nn1Cc1noc(C(=O)NCCc2ccccn2)n1	none (no result: PKD1 inh)
CCn1c(C(=O)O)c(CC(=O)N(C)c2ccc(OC)cc2OC)c2ccccc21	GRK2 aptamer HTS 58.0 (no result: PKD1 inh) | GRK2 CP1 inactive | FAM quench CP1 inactive
COC(=O)c1ccc(CS(=O)(=O)c2ccccc2C)o1	none | GRK2 CP2 inactive | FAM quench SP inactive
COc1ccc(C2=Nn3c(nnc3-c3ccccn3)SC2)cc1	none
O=C(O)c1cccc(S(=O)(=O)Nc2ccc3c(c2)OCO3)c1	none
CCc1ccc(CCC(=O)N2CCN(S(=O)(=O)c3ccc(Br)cc3)CC2)cc1	none (no result: GRK2 aptamer HTS, PKD1 inh, VLA-4 inh, HDAC3 inh, LANA-H2B inh)
O=C(NC12CC3CC(CC(C3)C1)C2)c1cc([N+](=O)[O-])ccc1N1CCOCC1	none
C[C@H]1CCCCO[C@H](CN(C)C(=O)C2CCCCC2)[C@@H](C)CN([C@@H](C)CO)C(=O)c2cc(NC(=O)NC3CCCCC3)ccc2O1	none (no result: GRK2 aptamer HTS, PKD1 inh, VLA-4 inh, HDAC3 inh, LANA-H2B inh)
CN(C(=O)c1cccc(NC(=O)Cc2ccc(NC(=O)C3CCCN(C(=O)C4CCCC4)C3)cc2)c1)C1CCCCC1 (stereo unspecified)	none (no result: GRK2 aptamer HTS, PKD1 inh, VLA-4 inh, HDAC3 inh, LANA-H2B inh)
CC1CN(C(=O)c2cccc(COc3ccccc3Cl)c2)CC(C)O1 (stereo unspecified)	GRK2 aptamer HTS 98 | GRK2 CP1 inactive | FAM quench CP1 inactive
N#C/C(=C\Nc1ccccc1SC(F)(F)F)c1nc(-c2ccccc2)cs1	GRK2 aptamer HTS 48 | GRK2 CP1 inactive | FAM quench CP1 inactive
CCn1ncc(Br)c1C(=O)Nc1ccc(-c2ccno2)cc1	none (no result: PKD1 inh, HDAC3 inh, LANA-H2B inh)
CCNc1nc(SCC(=O)Nc2ccc(Cl)c(Cl)c2)nc(N(C)C)n1	GRK2 aptamer HTS 45 | GRK2 CP1 inactive | FAM quench CP1 inactive
C=CCn1c(=O)c2ccccc2n2c(=S)[nH]nc12	GRK2 aptamer HTS 98 (no result: PKD1 inh) | GRK2 CP1 inactive | FAM quench CP1 inactive
CC(C)C(C(=O)O)N1C(=O)/C(=C/C=C/c2ccco2)SC1=S (stereo unspecified)	GRK2 aptamer HTS 95.0, Pemphigus Ab inh 76.4 | GRK2 CP1 55.0 | Aptamer quench 1 inactive | FAM quench CP1 inactive
Cc1ccc(S(=O)(=O)N2CCOCC2)cc1NC(=O)COC(=O)/C=C/c1ccco1	GRK2 aptamer HTS 63 (no result: PKD1 inh) | GRK2 CP1 inactive | FAM quench CP1 inactive

Screening data from PubChem BioAssay.
